Experimental data taken from the supplement of paper PMC10646978.
± gives the standard deviation.

Experiments:
Conditions in all cases: modulator concentration 10 µM
[1] = system: RAW-Dual (murine macrophage reporter line); test: NF-kB reporter (SEAP) activity fold change vs agonist alone; higher = enhanced NF-kB activity
Method in brief: (§1)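 In 384-well plates holding 50 000 RAW-Dual murine macrophage reporter cells per well, compound at 10 μM final was pre-incubated for 1 hour at 37 °C, after which a PRR agonist was added overnight. Supernatant SEAP read with QUANTI-Blue at 620 nm absorbance reported NF-κB, and Lucia luciferase read with QUANTI-Luc luminescence reported IRF. Fold change values come from dividing each reporter signal by the mean of agonist-only control wells on the same plate, averaged over replicate plates with propagated errors.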

[2] = system: RAW-Dual (murine macrophage reporter line); test: IRF reporter (Lucia luciferase) activity fold change vs agonist alone; higher = enhanced IRF activity
Method in brief: as §1

[3] = system: RAW-Dual (murine macrophage reporter line); test: viability score (confluency relative to resting cells, overnight) (fraction); higher = more viable, active = viable (0.7 or more)
Method in brief: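 In 384-well plates, RAW-Dual macrophages received compound at a final 10 μM overnight. Two confluency masks were then made with IncuCyte software from IncuCyte images of all imaged wells. The viability score is defined as confluency relative to resting cells. Passing the cutoff required both masks to lie above 70% of resting cells.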

[4] = agonist: CpG ODN 1826 0.5 ug/mL

Row | SMILES | NF-kB reporter [1, 4] | NF-kB reporter ([1]; agonist: LPS 0.1 ug/mL) | NF-kB reporter ([1]; agonist: MPLA […]) | IRF reporter ([2]; agonist: 3'3'-cGAMP 10 ug/mL) | IRF reporter ([2]; agonist: LPS 0.1 ug/mL) | IRF reporter ([2]; agonist: MPLA […]) | viability score [3]
1 | CS(=O)(=O)N(CC(=O)Nc1ccccc1Br)c1ccc(Cl)c(C(F)(F)F)c1 | 0.796 ± 0.13 | 0.971 ± 0.076 | 0.77 ± 0.072 | 1.15 ± 0.055 | 1.13 ± 0.23 | 1.2 ± 0.15 | 0.999 (active)
2 | C=CCNC(=O)CN(Cc1ccccc1)S(=O)(=O)c1ccc(OC)c(OC)c1 | 0.684 ± 0.4 | 0.886 ± 0.078 | 0.946 ± 0.089 | 0.916 ± 0.029 | 1.11 ± 0.14 | 1.13 ± 0.17 | 1.04 (active)
3 | CN1CCC(=C2c3ccccc3C=Cc3ccccc32)CC1.Cl | 0.727 ± 0.13 | 0.808 ± 0.067 | 0.904 ± 0.048 | 0.794 ± 0.049 | 1 ± 0.19 | 0.974 ± 0.2 | 0.651 (inactive)
4 | Cc1oncc1C(=O)NCCn1nc(C(F)(F)F)cc1C1CC1 | 1.06 ± 0.096 | 1.05 ± 0.081 | 0.991 ± 0.067 | 0.972 ± 0.039 | 0.978 ± 0.087 | 0.935 ± 0.21 | 1 (active)
5 | CC(C)(C)C(=O)Oc1ccc(S(=O)(=O)Nc2ccccc2C(=O)NCC(=O)O)cc1 | 0.755 ± 0.05 | 1.07 ± 0.086 | 1.18 ± 0.063 | 1.1 ± 0.064 | 1.09 ± 0.26 | 1.38 ± 0.47 | 0.972 (active)
6 | CCC(C)C(=O)OC1CC(C)C=C2C=CC(C)C(CCC3CC(O)CC(=O)O3)C21 (centres undefined) | 1.33 ± 0.32 | 1 ± 0.061 | 1.06 ± 0.13 | 0.919 ± 0.031 | 1.19 ± 0.19 | 1.1 ± 0.16 | 1 (active)
7 | CNc1ncnc2c1ncn2[C@@H]1O[C@H](CO)[C@@H](O)[C@H]1O [Prestw-338] | 0.931 ± 0.073 | 0.929 ± 0.09 | 1.16 ± 0.15 | 1.15 ± 0.043 | 1.25 ± 0.17 | 1.33 ± 0.25 | 1.05 (active)
8 | CCCCc1nc(C)c(CC(=S)N(C)C)c(=O)n1Cc1ccc(-c2ccccc2-c2nnn[nH]2)cc1 | 0.589 ± 0.025 | 0.273 ± 0.022 | 1.36 ± 0.077 | 0.0858 ± 0.062 | 3.7 ± 0.2 | 8.26 ± 0.79 | 0.139 (inactive)
9 | COc1ccc(Cl)cc1C(=O)Nc1cc(C(F)(F)F)cc(C(F)(F)F)c1 | 1.03 ± 0.082 | 1.01 ± 0.059 | 0.962 ± 0.086 | 0.966 ± 0.024 | 1.54 ± 0.26 | 1.19 ± 0.23 | 1.01 (active)
10 | Cc1cc(C(=O)N2CCC(Oc3cccc4cccnc34)CC2)n(C)n1 | 0.994 ± 0.3 | 1.08 ± 0.054 | 1.07 ± 0.081 | 0.942 ± 0.035 | 1.03 ± 0.11 | 1.13 ± 0.18 | 0.536 (inactive)
11 | O=C(NC1CCN(CCCCC2(C(=O)NCC(F)(F)F)c3ccccc3-c3ccccc32)CC1)c1ccccc1-c1ccc(C(F)(F)F)cc1 | 0.881 ± 0.043 | 0.952 ± 0.12 | 1.08 ± 0.062 | 0.983 ± 0.045 | 1.46 ± 0.33 | 1.44 ± 0.53 | 0.968 (active)
12 | COc1ccc(Cl)cc1C(=O)NCCc1ccc(S(=O)(=O)NC(=O)NC2CCCCC2)cc1 | 0.75 ± 0.067 | 0.932 ± 0.056 | 0.987 ± 0.09 | 1.06 ± 0.052 | 1.36 ± 0.099 | 1.44 ± 0.15 | 1 (active)
13 | CCOC(=O)c1ncn2c1CN(C)C(=O)c1cc(F)ccc1-2 | 1.26 ± 0.22 | 1.03 ± 0.28 | 0.975 ± 0.058 | 0.912 ± 0.029 | 1.2 ± 0.27 | 1.16 ± 0.088 | 0.995 (active)
14 | O=C(OCCN1CCCCC1)c1ccc(O)cc1 | 1.01 ± 0.081 | 1.06 ± 0.07 | 1.03 ± 0.04 | 1.08 ± 0.077 | 1.03 ± 0.047 | 1.07 ± 0.18 | 1 (active)
15 | COC1(C)CCC2OC2(C)CCC2C1CC2(C)C (centres undefined) | 1.31 ± 0.31 | 1.06 ± 0.053 | 1.04 ± 0.12 | 1.03 ± 0.041 | 1.28 ± 0.15 | 1.17 ± 0.13 | 0.87 (active)
16 | COc1ccccc1-c1cc(-c2ccccc2)nc(SCC(N)=O)c1C#N | 1.06 ± 0.17 | 0.918 ± 0.12 | 0.928 ± 0.073 | 0.596 ± 0.02 | 1.2 ± 0.18 | 1.41 ± 0.2 | 1 (active)
17 | COc1cc2ncnc(Nc3ccc(F)c(Cl)c3)c2cc1NC(=O)/C=C/CN1CCCCC1 | 0.666 ± 0.32 | 0.936 ± 0.083 | 0.989 ± 0.081 | 0.486 ± 0.026 | 0.958 ± 0.2 | 0.861 ± 0.22 | 0.988 (active)
18 | Oc1c(Cl)cc(Cl)cc1Sc1cc(Cl)cc(Cl)c1O | 1.18 ± 0.11 | 0.917 ± 0.061 | 3.21 ± 0.07 | 0.564 ± 0.031 | 1.03 ± 0.16 | 1.1 ± 0.21 | 0.441 (inactive)
19 | CCOC(=O)c1ccc(N)cc1.Cl | 0.872 ± 0.12 | 1.03 ± 0.12 | 0.997 ± 0.056 | 0.819 ± 0.036 | 1.25 ± 0.1 | 0.977 ± 0.13 | 0.996 (active)
20 | COc1cc2nccc(Oc3ccc(NC(=O)Nc4cc(C)on4)c(Cl)c3)c2cc1OC | 0.178 ± 0.022 | 0.66 ± 0.062 | 0.639 ± 0.057 | 0.626 ± 0.028 | 0.938 ± 0.066 | 1.02 ± 0.1 | 1 (active)
21 | CN(C)c1nc(CNS(C)(=O)=O)nc(N2CCOCC2)n1 | 0.908 ± 0.047 | 0.916 ± 0.091 | 1.02 ± 0.071 | 1.08 ± 0.049 | 1.07 ± 0.18 | 1.14 ± 0.38 | 1.02 (active)
22 | Clc1ccc(CN2CCN(c3ncnc4scc(-c5cccs5)c34)CC2)cc1 | 0.489 ± 0.028 | 1.28 ± 0.1 | 1.25 ± 0.074 | 1.16 ± 0.072 | 1.66 ± 0.12 | 1.51 ± 0.14 | 0.997 (active)
23 | CNC(CC(=O)O)C(=O)O (centres undefined) | 0.986 ± 0.073 | 1.08 ± 0.073 | 0.978 ± 0.028 | 0.943 ± 0.054 | 0.942 ± 0.094 | 0.948 ± 0.078 | 1 (active)
24 | N[C@@H](CSCCCO)C(=O)O | 0.987 ± 0.073 | 1.01 ± 0.051 | 0.937 ± 0.033 | 0.922 ± 0.077 | 0.995 ± 0.047 | 0.971 ± 0.089 | 1 (active)
25 | COc1ccc(NC(=O)c2cn(-c3cc(N4CCCCC4)ncn3)cn2)cc1F | 1.31 ± 0.074 | 1.13 ± 0.086 | 1.22 ± 0.035 | 1.52 ± 0.45 | 1.01 ± 0.1 | 1.23 ± 0.3 | 0.97 (active)
26 | COc1ccc(CCNCC(O)COc2cccc(C)c2)cc1OC.Cl (centres undefined) | 0.68 ± 0.16 | 1.15 ± 0.057 | 1.06 ± 0.099 | 0.824 ± 0.029 | 1.19 ± 0.14 | 1.43 ± 0.25 | 0.985 (active)
27 | COc1cc(C=NN2C(=O)c3cccc4cccc(c34)C2=O)cc(Br)c1OC | 1.02 ± 0.08 | 1.12 ± 0.062 | 0.967 ± 0.062 | 1.01 ± 0.032 | 1.51 ± 0.29 | 1.13 ± 0.17 | 1.01 (active)
